Records with an inconclusive call do not appear. The source made the active and inactive calls. How the source made its calls, unless noted: active means hit-call score of the fitted dose curve at least 0.9, where 1 is the maximum; inactive means score below 0.9.
Tests used:
[1] = target: human Retinoid X Receptor beta (RXRb), RXRB (gene 6257) (UniProt P28702); test: ATG_RXRb_TRANS: Attagene TRANS-FACTORIAL HepG2 Assay for human Retinoid X Receptor beta (RXRb) (AID 2283013; active means hit-call score of the fitted dose curve at least 0.9, where 1 is the maximum)
Sequence of human Retinoid X Receptor beta (RXRb), RXRB (gene 6257) (P28702 whole entry, looked up, the tested form may be a part): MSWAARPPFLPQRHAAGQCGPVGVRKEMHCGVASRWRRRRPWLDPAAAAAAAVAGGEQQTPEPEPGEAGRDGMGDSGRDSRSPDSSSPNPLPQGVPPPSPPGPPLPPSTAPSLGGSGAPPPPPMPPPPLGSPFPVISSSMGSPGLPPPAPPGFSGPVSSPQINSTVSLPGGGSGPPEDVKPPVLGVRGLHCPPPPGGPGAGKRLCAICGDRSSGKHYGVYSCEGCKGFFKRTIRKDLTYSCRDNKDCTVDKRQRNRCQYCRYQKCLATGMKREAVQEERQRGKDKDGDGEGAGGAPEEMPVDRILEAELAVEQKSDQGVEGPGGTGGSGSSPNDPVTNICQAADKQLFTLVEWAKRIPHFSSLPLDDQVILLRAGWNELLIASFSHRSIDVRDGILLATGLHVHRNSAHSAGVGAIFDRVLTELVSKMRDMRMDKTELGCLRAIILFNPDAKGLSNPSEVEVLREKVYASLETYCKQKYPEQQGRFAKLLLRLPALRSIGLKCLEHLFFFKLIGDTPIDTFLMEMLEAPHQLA
Method in brief: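 Readout is reporter transcript induction after 24 h dosing. It is measured by RT-PCR of total RNA followed by fluorescent capillary electrophoresis. HepG2 liver cells carry transfected multiple reporter units driven by an exogenous RXRb-Gal4 fusion; activity is relative to DMSO.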

[2] = read-out: E-selectin (Homo sapiens) (UniProt P16581); test: BSK_3C_Eselectin: BioMAP Diversity Plus: 3C Assay for Eselectin Biomarker Activity (AID 2283015); conditions: primary human endothelial cells (HUVEC); actives raise or lower the signal;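 further: cell surface E-selectin protein quantified by ELISA 24 h after dosing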
Method in brief: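 HUVEC, 3C stimulation; compound exposure 24 h; E-selectin by ELISA; gain- or loss-of-signal fitted bidirectionally vs DMSO baseline.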

[3] = read-out: Interleukin-1 alpha (IL1a), IL1A (gene 3552); test: BSK_BE3C_IL1a: BioMAP Diversity Plus: BE3C Assay for Interleukin-1 alpha (IL1a) Biomarker Activity (AID 2283016); conditions: primary human bronchial epithelial cells; actives raise or lower the signal
Method in brief: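 IL-1a measured by ELISA after 24 h treatment of human primary bronchial epithelial cells, with gain or loss of signal fitted versus DMSO. Parallel cultures stained with SRB gauge overt cytotoxicity.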

[4] = read-out: Monocyte Chemoattractant Protein-1 (MCP1), CCL2 (gene 6347); test: BSK_3C_MCP1: BioMAP Diversity Plus: 3C Assay for Monocyte Chemoattractant Protein-1 (MCP1) Biomarker Activity (AID 2283017); conditions: primary human endothelial cells (HUVEC); actives raise or lower the signal
Method in brief: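 HUVEC, 3C system; 24 h chemical exposure; MCP-1 by ELISA; bidirectional curve fit vs DMSO baseline.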

[5] = read-out: Monocyte Chemoattractant Protein-1 (MCP1), CCL2 (gene 6347); test: BSK_4H_MCP1: BioMAP Diversity Plus: 4H Assay for Monocyte Chemoattractant Protein-1 (MCP1) Biomarker Activity (AID 2283018); conditions: primary human endothelial cells (HUVEC); actives raise or lower the signal
Method in brief: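 ELISA of MCP-1 (CCL2) 24 h after chemical dosing of HUVEC in the BioMAP 4H system. Gain or loss versus DMSO fitted; parallel SRB staining (560 nm) tracked overt cytotoxicity.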

[6] = read-out: Human Leukocyte Antigen - DR isotype (HLADR), HLA-DRA (gene 3122); test: BSK_3C_HLADR: BioMAP Diversity Plus: 3C Assay for Human Leukocyte Antigen - DR isotype (HLADR) Biomarker Activity (AID 2283019); conditions: primary human endothelial cells (HUVEC); actives raise or lower the signal;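 further: ELISA of cell-surface HLA-DR on HUVEC 24 h after dosing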
Method in brief: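 HUVEC, 3C stimulation, 24 h post-dose; HLA-DR by ELISA; bidirectional curve fit vs DMSO baseline; gain or loss of signal scored.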

[7] = read-out: Interleukin-8 (IL8), CXCL8 (gene 3576); test: BSK_3C_IL8: BioMAP Diversity Plus: 3C Assay for Interleukin-8 (IL8) Biomarker Activity (AID 2283020); conditions: primary human endothelial cells (HUVEC); actives raise or lower the signal
Method in brief: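 IL-8 was measured by ELISA in HUVEC cultures 24 h after chemical dosing, with gain or loss of signal fitted relative to DMSO. Parallel SRB total-protein staining tracked overt cytotoxicity.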

[8] = BSK_3C_SRB: Viability Assessment in the BioMAP Diversity Plus: 3C Assay (AID 2283023); conditions: primary human endothelial cells (HUVEC);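 further: cells read 24 h after compound dosing; fitted both ways against DMSO so a hit may be signal rise or drop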
Method in brief: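 HUVEC, 24 h post-dose; 10% TCA fix, 0.1% SRB stain, A560 nm. Bidirectional curve fit vs DMSO negative control.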

[9] = read-out: Matrix Metallopeptidase 1 (MMP1), MMP1 (gene 4312); test: BSK_BE3C_MMP1: BioMAP Diversity Plus: BE3C Assay for Matrix Metallopeptidase 1 (MMP1) Biomarker Activity (AID 2283024); conditions: primary human bronchial epithelial cells; actives raise or lower the signal
Method in brief: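 ELISA measurement of MMP-1 after 24 h compound exposure of primary human bronchial epithelial cells. Changes in either direction fitted relative to DMSO; parallel SRB staining checked overt cytotoxicity.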

[10] = BSK_3C_Vis: BioMAP Diversity Plus: 3C Assay for Morphology Visualization (AID 2283025); conditions: primary human endothelial cells (HUVEC);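 further: fitted both ways so gain or loss versus DMSO counts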
Method in brief: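 Light-microscopy visualization of HUVEC cultures at 24 h post-treatment, with DMSO as baseline for bidirectional fitting.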

[11] = read-out: Pselectin, SELP (gene 6403); test: BSK_4H_Pselectin: BioMAP Diversity Plus: 4H Assay for Pselectin Biomarker Activity (AID 2283026); conditions: primary human endothelial cells (HUVEC); actives raise or lower the signal
Method in brief: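 ELISA of surface P-selectin on HUVEC, 24 h after dosing, with parallel SRB staining (0.1% after 10% TCA fixation, 560 nm) for overt cytotoxicity. Activity fitted in both directions relative to DMSO.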

[12] = BSK_4H_SRB: Viability Assessment in the BioMAP Diversity Plus: 4H Assay (AID 2283027); conditions: primary human endothelial cells (HUVEC);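 further: cells exposed to compound for 24 h before staining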
Method in brief: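 HUVEC, 24 h post-dose; 10% TCA fix, 0.1% SRB stain, A560 nm. Total protein = overt cytotoxicity, parallel to biomarker read. Bidirectional fit vs DMSO baseline.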

[13] = BSK_BE3C_SRB: Viability Assessment in the BioMAP Diversity Plus: BE3C Assay (AID 2283028); conditions: primary human bronchial epithelial cells
Method in brief: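 Primary human bronchial epithelium; chemical dosing, 24 h; 10% TCA fix, 0.1% SRB stain, A560; bidirectional fit vs DMSO baseline.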

[14] = read-out: Thrombomodulin, THBD (gene 7056); test: BSK_3C_Thrombomodulin: BioMAP Diversity Plus: 3C Assay for Thrombomodulin Biomarker Activity (AID 2283029); conditions: primary human endothelial cells (HUVEC); actives raise or lower the signal
Method in brief: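 ELISA measurement of thrombomodulin on HUVEC surface 24 h after chemical dosing; activity fitted in both directions relative to DMSO vehicle.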

[15] = read-out: Vascular endothelial growth factor receptor 2 (Homo sapiens) (UniProt P35968); test: BSK_4H_VEGFRII: BioMAP Diversity Plus: 4H Assay for Vascular endothelial growth factor receptor 2 (VEGFR2) Biomarker Activity (AID 2283031); conditions: primary human endothelial cells (HUVEC); actives raise or lower the signal
Method in brief: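 HUVEC (human primary), 4H system; 24 h post-dose; VEGFRII by ELISA; bidirectional curve fit vs DMSO baseline; gain or loss of signal scored.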

[16] = read-out: Monokine induced gamma interferon (MIG), CXCL9 (gene 4283); test: BSK_3C_MIG: BioMAP Diversity Plus: 3C Assay for Monokine induced gamma interferon (MIG) Biomarker Activity (AID 2283021); conditions: primary human endothelial cells (HUVEC); actives raise or lower the signal
Method in brief: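 ELISA measurement of MIG in human umbilical vein endothelial cells 24 h after treatment. Cytotoxicity tracked by SRB staining in parallel cultures; gain or loss of signal fitted relative to DMSO.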

[17] = target: human Vitamin D Receptor (VDR), VDR (gene 7421) (UniProt P11473); test: ATG_VDR_TRANS: Attagene TRANS-FACTORIAL HepG2 Assay for human Vitamin D Receptor (VDR) (AID 2283022; active means hit-call score of the fitted dose curve at least 0.9, where 1 is the maximum)
Sequence of human Vitamin D Receptor (VDR), VDR (gene 7421) (P11473 whole entry, looked up, the tested form may be a part): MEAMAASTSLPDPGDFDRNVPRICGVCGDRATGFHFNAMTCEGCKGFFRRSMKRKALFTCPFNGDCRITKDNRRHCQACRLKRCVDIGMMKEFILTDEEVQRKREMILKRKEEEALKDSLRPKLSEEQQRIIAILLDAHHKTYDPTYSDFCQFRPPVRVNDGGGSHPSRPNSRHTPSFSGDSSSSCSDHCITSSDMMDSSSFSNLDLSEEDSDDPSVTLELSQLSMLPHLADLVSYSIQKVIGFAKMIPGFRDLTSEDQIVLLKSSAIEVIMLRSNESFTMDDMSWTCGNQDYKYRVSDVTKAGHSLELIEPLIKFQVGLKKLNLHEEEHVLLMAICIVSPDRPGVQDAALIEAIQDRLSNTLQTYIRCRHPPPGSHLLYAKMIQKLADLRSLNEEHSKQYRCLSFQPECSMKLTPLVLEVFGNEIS
Method in brief: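 RT-PCR/capillary electrophoresis read-out of reporter mRNA induction in transiently transfected HepG2; 24 h dosing; chimeric NR-Gal4 (TRANS format); gain-of-signal fit against DMSO baseline.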

[18] = read-out: Urokinase-type plasminogen activator receptor (uPAR), PLAUR (gene 5329); test: BSK_4H_uPAR: BioMAP Diversity Plus: 4H Assay for Urokinase-type plasminogen activator receptor (uPAR) Biomarker Activity (AID 2283030); conditions: primary human endothelial cells (HUVEC); actives raise or lower the signal
Method in brief: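 HUVEC, 24 h post-dose; uPAR by ELISA; bidirectional fit vs DMSO baseline.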

[19] = target: human Thyroid Receptor alpha (THRa1), THRA (gene 7067) (UniProt P10827); test: ATG_THRa1_TRANS: Attagene TRANS-FACTORIAL HepG2 Assay for human Thyroid Receptor alpha (THRa1) (AID 2283014; active means hit-call score of the fitted dose curve at least 0.9, where 1 is the maximum)
Sequence of human Thyroid Receptor alpha (THRa1), THRA (gene 7067) (P10827 whole entry, looked up, the tested form may be a part): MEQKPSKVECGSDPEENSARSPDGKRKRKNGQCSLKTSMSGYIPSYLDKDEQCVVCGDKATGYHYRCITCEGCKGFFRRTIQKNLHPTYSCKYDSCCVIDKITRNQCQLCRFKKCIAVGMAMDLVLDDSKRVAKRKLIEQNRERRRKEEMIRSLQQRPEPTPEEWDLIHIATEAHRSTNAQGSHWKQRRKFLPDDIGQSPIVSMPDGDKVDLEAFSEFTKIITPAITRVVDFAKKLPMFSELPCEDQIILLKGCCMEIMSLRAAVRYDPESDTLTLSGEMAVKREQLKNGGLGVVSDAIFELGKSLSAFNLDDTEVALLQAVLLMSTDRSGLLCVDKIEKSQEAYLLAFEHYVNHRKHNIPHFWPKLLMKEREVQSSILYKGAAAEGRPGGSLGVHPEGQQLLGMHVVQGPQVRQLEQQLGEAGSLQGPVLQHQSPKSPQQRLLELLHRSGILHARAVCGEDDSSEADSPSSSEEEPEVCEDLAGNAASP
Method in brief: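 Transient HepG2 transfection, NR-Gal4 chimera driving GAL4-UAS reporters; 24 h compound exposure; total RNA, oligo(dT) RT, PCR, fluorescent primer extension, capillary electrophoresis. Upward direction vs DMSO control.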

Measured: outcome

Sequence of E-selectin (Homo sapiens) (P16581 whole entry, looked up): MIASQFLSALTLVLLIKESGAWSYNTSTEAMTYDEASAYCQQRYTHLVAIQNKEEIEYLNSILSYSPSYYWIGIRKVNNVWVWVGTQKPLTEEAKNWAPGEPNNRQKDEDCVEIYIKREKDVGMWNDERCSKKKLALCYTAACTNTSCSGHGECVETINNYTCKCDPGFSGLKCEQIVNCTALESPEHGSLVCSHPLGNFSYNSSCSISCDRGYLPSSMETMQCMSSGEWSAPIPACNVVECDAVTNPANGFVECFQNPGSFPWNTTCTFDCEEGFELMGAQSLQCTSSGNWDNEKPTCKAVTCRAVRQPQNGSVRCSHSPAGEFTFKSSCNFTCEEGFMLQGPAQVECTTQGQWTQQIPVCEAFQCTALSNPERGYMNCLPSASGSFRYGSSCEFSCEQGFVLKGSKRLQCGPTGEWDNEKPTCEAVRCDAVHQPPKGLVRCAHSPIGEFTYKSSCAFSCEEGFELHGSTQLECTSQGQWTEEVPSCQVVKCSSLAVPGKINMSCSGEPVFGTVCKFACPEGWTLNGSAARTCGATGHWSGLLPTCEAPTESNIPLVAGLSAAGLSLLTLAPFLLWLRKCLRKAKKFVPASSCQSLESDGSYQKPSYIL

Cc1cc(Cc2ccc(N)c(C)c2)ccc1N
not listed: [16] | [17] | [18] | [19]
inactive: all other assays above

Cc1occc(=O)c1O
not listed: [1] | [19]
inactive: all other assays above

c1ccc2occc2c1
not listed: [1] | [17] | [18]
inactive: all other assays above

O=Cc1ccccc1C=O
not listed: [17] | [19]
inactive: all other assays above

From PubChem BioAssay (EPA / NIEHS)
